Screens (PubChem BioAssay)
Kir21 inh – Kir2.1 (mouse) channel inhibition | B-score at 10 µM | 310,000 tested, 0.85% active | HEK293-Kir2.1, FluxOR thallium flux fluorescence; stronger effect = lower value | P35561;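 active means fluorescence ratio B-score at or below minus 3 SD of library scores, with starting-brightness B-score within 2 SD, cut at about -4.2 in these data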;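 further: channel flux triggered by added potassium and thallium sulfate stimulus; B-score of peak minus minimum fluorescence over baseline after thallium stimulus; more negative B-score means stronger Kir2.1 block with less thallium influx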
ANO1 block – mouse TMEM16A channel inhibition, primary screen; Q8BHY3; HEK293 TMEM16A/YFP iodide influx fluorescence, ionomycin; normalized B-score (activity score, 25-100; higher = stronger inhibition) at 10 µM; 310,000 tested, 1.2% active;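 active means ratio plate-corrected score three or more library SD toward inhibition, starting fluorescence score within five deviations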;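 further: score derived from kinetic fluorescence span divided by baseline fluorescence per well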
KCNK3 inh – human KCNK3 channel inhibition, primary screen; O14649; CHO-KCNK3 thallium flux, FluxOR fluorescence; stronger effect = lower value; B-score at 10 µM; 340,000 tested, 0.84% active;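 active means B-score under library mean minus 4 SD, starting fluorescence ratio at most library mean plus 5 SD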;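 further: more negative B-score means stronger inhibition of thallium flux through KCNK3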
Target sequence (O14649 whole entry, looked up): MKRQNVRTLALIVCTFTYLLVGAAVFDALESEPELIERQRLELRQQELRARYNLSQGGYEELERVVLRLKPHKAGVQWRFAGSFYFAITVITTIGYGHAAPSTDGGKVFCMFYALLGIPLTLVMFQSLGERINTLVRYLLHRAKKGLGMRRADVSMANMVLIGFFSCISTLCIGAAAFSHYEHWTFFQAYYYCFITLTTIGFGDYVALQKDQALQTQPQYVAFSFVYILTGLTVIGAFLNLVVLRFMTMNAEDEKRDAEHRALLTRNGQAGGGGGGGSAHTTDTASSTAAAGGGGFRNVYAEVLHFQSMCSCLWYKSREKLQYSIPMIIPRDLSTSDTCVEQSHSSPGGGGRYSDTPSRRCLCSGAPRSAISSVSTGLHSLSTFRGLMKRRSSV
KCNK9 inh – blocks the human KCNK9 two-pore domain potassium channel; 310,000 tested, 1.2% active; HEK293 KCNK9, FluxOR thallium flux fluorescence; stronger effect = lower value; B-score at 10 µM; AID 488922;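 active means ratio B-score over 3 SD below the library mean, with starting fluorescence within 5 SD of its mean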;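 further: negative B-score means less thallium flux so channel inhibition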
TMEM16A act – mouse TMEM16A channel activation, primary screen; 340,000 tested, 0.3% active; Q8BHY3; AID 623877; HEK293 TMEM16A/YFP-H148Q/I152L, iodide quench fluorescence; stronger effect = lower value; B-score at 10 µM;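 active means fluorescence-ratio B-score plate-corrected deviation score at least 3 library SD below zero, with starting fluorescence score within 5 deviations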;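 further: channel opened by trigger with iodide after compound preincubation; score built on the fluorescence ratio of max minus min over baseline; more negative score means more quench and so TMEM16A activation or potentiation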
KCNK9 block conf – human KCNK9 inhibitor confirmation; shares compounds with KCNK9 inh; HEK293 KCNK9 cells, FluxOR thallium flux fluorescence; inhibition, % at 10 µM; 4,900 tested, 43% active; AID 492992;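 active means thallium signal inhibited by more than 5 SD of the compound-free buffer control wells, on both duplicate plates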
Kir2-1 spec – mouse Kir2.1 off-target activity of KCNK9 modulators; 4,900 tested, 4% active; AID 492993; Kir2.1 cells, FluxOR thallium flux fluorescence; inhibition, % at 10 µM; shares compounds with KCNK9 inh;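 active means thallium signal drop more than 5 SD beyond the mean of the no-compound control wells, seen in both duplicate plates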;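 further: signal is fluorescence rise after thallium addition divided by baseline fluorescence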
KCNK9 uninduced – non-induced cell nonspecific activity of KCNK9 modulators | 4,900 tested, 40% active | shares compounds with KCNK9 inh | non-induced KCNK9-HEK293, FluxOR thallium flux | inhibition, % at 10 µM | AID 492997;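 active means thallium signal drop beyond 5 SD of the untreated control mean, on both duplicate plates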
Hits are given with their value; - = inactive; . = not tested or not shown. Sampled rows, rich in hits. Any-hit rate of the full collection: about 3.5%.

SMILES	Kir21 inh	ANO1 block	KCNK3 inh	KCNK9 inh	TMEM16A act	KCNK9 block conf	Kir2-1 spec	KCNK9 uninduced
N#Cc1c2c(c(NCCCN3CCOCC3)n3c1nc1ccccc13)CCC2	-	-	-	-	.	.	.	.
CCOc1ccc(S(=O)(=O)N2CCN(Cc3ccco3)CC2)cc1	-	-	-	-	-	.	.	.
Cc1cc(/C=c2\sc3nc4ccccc4n3c2=O)c(C)n1-c1ccc(C(=O)O)cc1	-	.	-	-	-	-	-	-
CC(C)/C=C/C(=O)N1CCCC(N2CCN(c3ccccc3F)CC2)C1 (configuration not stated)	-	-	-	-	-	-	-	-
CCOc1ccc(NS(=O)(=O)c2ccc(C(=O)N3CCCC(C)C3)cc2)cc1 (configuration not stated)	-	100	-	-	-	-	-	-
Clc1ccc(CN2CCN(c3ncccn3)CC2)cc1	-	-	-	-	-	.	.	.
O=C(CNC(c1ccccc1)c1ccccc1)Nc1cc([N+](=O)[O-])ccc1Cl	-	-	-	-9.2	-	69%	-	41%
CC(=O)Nc1cccc(C(=O)OC(C(=O)c2ccc(C)cc2)c2ccccc2)c1 (configuration not stated)	-	-	-	-	-	.	.	.
S=c1[nH]nc(Cc2ccccc2)n1-c1cccc2ccccc12	-	-	-	-	-	-	-	-
CS(=O)(=O)Nc1ccc(C2=NN(S(C)(=O)=O)C(c3ccc4c(c3)OCO4)C2)cc1 (configuration not stated)	-	-	-	-	-	.	.	.
CCc1cccc(NC(=O)Cn2c(=O)c3cccn3c3ccccc32)c1	-	-	-	-	-	.	.	.
O=C1CC(c2ccccc2F)c2c(c3ccccc3[nH]c2=O)O1 (configuration not stated)	-	-	-	-	-	.	.	.
CC(C)CCC(C)N=Cc1c(O)n(Cc2ccccc2)c(=O)c2ccccc12 (configuration not stated)	-	-	-	-13	-	74%	-	44%
Cc1nc(N2CCC(C)CC2)c2oc3ccccc3c2n1	-	-	-	-	-	.	.	.
O=C(c1ccc(Cl)cc1)C1CCCN(C(=O)/C=C/c2ccccn2)C1 (configuration not stated)	-	-	-	-	-	-	-	-
COc1ccccc1N1CCN(C(=O)c2oc3cc(C)cc(C)c3c2C)CC1	-	25	-	-	-	-	-	-
N#CCCNc1c(Cl)cc(Cl)cc1C(=O)O	-	-	-	-	-	.	.	.
COc1ccccc1NC(=O)/C(=C/c1cccc([N+](=O)[O-])c1)c1ccccc1	-	-	-	-8.6	-	54%	-	38%
CCOC(=O)N1CC(C)N(C(=S)Nc2ccccc2)CC1C (configuration not stated)	.	.	-	.	-	.	.	.
Cc1ccccc1C(=O)Nc1cccc(NC(=O)c2ccc(F)cc2)c1	-	-	-	-	.	.	.	.
COc1ccc(-c2noc(CCC(=O)NCCc3ccccc3)n2)cc1	-	-	-	-	-	.	.	.
OCCNC(=S)Nc1cc(Cl)cc(Cl)c1	-	-	-	-	-	.	.	.
COc1ccc2cc(C(=O)C3CCCN(C(=O)CCc4ccccn4)C3)ccc2c1 (configuration not stated)	-	-	-	-	-	-	-	-
O=C(OCN1C(=O)c2ccccc2C1=O)c1cccc(OC(F)F)c1	-	-	-	-	-	.	.	.
COc1cccc(OCC(=O)N(C)Cc2nc(-c3cccc(C)c3)no2)c1	-	-	-	-	-	-	-	-
SMILES	Kir21 inh	ANO1 block	KCNK3 inh	KCNK9 inh	TMEM16A act	KCNK9 block conf	Kir2-1 spec	KCNK9 uninduced
C=CCOC(=O)N1CCC2CC1c1cc(-c3cccc(C)c3)ccc12 (configuration not stated)	.	.	-	.	.	.	.	.
CC(C)Oc1ccc(CNC(=O)CCCN2C(=O)C(c3ccccc3)Oc3cccnc32)cc1 (configuration not stated)	-	-	-	-	-	.	.	.
C=CCn1c(SCCC)nc2sc3c(c2c1=O)CCc1ccccc1-3	-	-	-	-	-	-	-	-
COC(=O)/C=C/c1ccccc1S(=O)(=O)N(Cc1ccccc1)Cc1ccco1	-	-	-	-8.55	-	30.0%	-	38.5%
CCCCCCCCCC[N+](C)(C)CC/C=C1/c2ccccc2Sc2ccc(Cl)cc21	-	-	-	-13	-	58%	50%	-
C=C(C)CN=CC1(C)CCC(C)=CO1 (configuration not stated)	.	.	-	.	-	.	.	.
O=C1N=C(N2CCOCC2)S/C1=C/c1cc2c(cc1[N+](=O)[O-])OCO2	-	-	-	-	-	.	.	.
CCc1ccccc1N1C(=O)CC(Sc2nccc(C)n2)C1=O (configuration not stated)	-	-	-	-	-	-	-	-
Cn1ncc(Cl)c1C(=O)N1CCN(c2ccc(Cl)c(Cl)c2)CC1	-	-	-	-10.3	-	41.5%	-	26.5%
CCOc1cc(/C=C2\C(=N)N3N=C(S(=O)(=O)CC)SC3=NC2=O)ccc1OC(=O)c1ccco1	-	-	-	-	-	.	.	.
CCOC(=O)c1cnn(-c2ccccc2)c1-n1cccc1C(=O)C(=O)Nc1ccccc1C(F)(F)F	-	-	-	-14	-	43%	-	54%
CC(=O)C1=C(O)C(=O)N(c2ccc(C)cc2)C1c1ccccn1 (configuration not stated)	-	-	-	-	-	.	.	.
CC(C)CCNC(=O)c1c(CSc2ccc(Cl)cc2)noc1C(=O)NCc1ccccc1	-	-	-	-	-	-	-	-
C=CCC1(CC=C)CCCN1C(=O)c1cc(COc2cccc(C(F)(F)F)c2)on1	-	-	-	-	-	-	-	-
CCOc1ccc(CCNC(=O)CCc2nnc3ccc(N4CCCCC4)nn23)cc1OCC	-	-	-	-	-	.	.	.
Cc1ccc(CN(C)C(=O)c2cc(COc3cccc(C(F)(F)F)c3)on2)o1	-4.6	-	-	-	-	-	-	32%
O=C(CN1CCCCC1)Nc1cccc([N+](=O)[O-])c1	-	-	-	-	-	.	.	.
CCSC1=C(C#N)C2(CCCC2)C(C#N)=C(N)N1	-	-	-	-	.	.	.	.
COC(=O)CN1C(c2ccc(Cl)cc2)=Nc2ccc(Cl)cc2C1c1ccccc1 (configuration not stated)	-	-	-	-10	-	32%	-	42%
Cc1ccc(C(=O)OCCN2CCN(c3ncc(C(F)(F)F)cc3Cl)CC2)cc1	-	-	-	-	-	-	-	-
Cc1ccc(CSCCNC(=O)c2ccc(Cl)c(S(=O)(=O)N3CCOCC3)c2)cc1	-	25	-	-	-	-	-	-
COc1ccc(CCNc2ccc(N3C(=O)CC(C)C3=O)cc2[N+](=O)[O-])cc1OC (configuration not stated)	-	-	-	-	-	.	.	.
O=C(N/N=C/c1cccs1)c1ccc(NC(=O)c2ccccc2Cl)cc1	-	-	-	-	-	.	.	.
